Data as given in paper PMC11006913.
Where a chain is given by its changes, count along the chain named.

Columns and labels:
Assay in all cases: PBM; 200 nM protein, PBS
Details in all cases: dsDNA, one strand shown
SIX6 [1] = target: T1, SIX6 (Homo sapiens, UniProt O95475 114-200, T165G)
T1 sequence: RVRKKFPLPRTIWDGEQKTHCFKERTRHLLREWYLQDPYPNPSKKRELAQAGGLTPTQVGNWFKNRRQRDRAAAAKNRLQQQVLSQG

HOXA2 [2] = target: HOXA2 (Homo sapiens, UniProt O43364 129-215, R185T)
ALX1 [3] = target: ALX1 (Homo sapiens, UniProt Q15699 118-204, L144V)
ALX3 [4] = target: ALX3 (Homo sapiens, UniProt O95076 139-225, N203Q)
NKX2-6 [5] = target: T2, NKX2-6 (Homo sapiens, UniProt A6NCS4 118-204)
T2 sequence: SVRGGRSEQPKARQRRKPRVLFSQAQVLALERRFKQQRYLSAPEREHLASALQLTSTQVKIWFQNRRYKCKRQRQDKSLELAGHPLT

HOXA2 [6] = target: HOXA2 (Homo sapiens, UniProt O43364 129-215, R185K)
ALX1 [7] = target: ALX1 (Homo sapiens, UniProt Q15699 118-204, L144R)
ALX3 [8] = target: ALX3 (Homo sapiens, UniProt O95076 139-225)
ALX3 [9] = target: ALX3 (Homo sapiens, UniProt O95076 139-225, L168Q)
NKX2-6 [10] = target: T3, NKX2-6 (Homo sapiens, UniProt A6NCS4 118-204, F151L)
T3 sequence: T2 sequence with F34L

ALX3 [11] = target: ALX3 (Homo sapiens, UniProt O95076 139-225, L168V)
HOXA2 [12] = target: HOXA2 (Homo sapiens, UniProt O43364 129-215, Y150S)
ALX1 [13] = target: ALX1 (Homo sapiens, UniProt Q15699 118-204)
ALX3 [14] = target: ALX3 (Homo sapiens, UniProt O95076 139-225, N203S)
HOXA2 [15] = target: HOXA2 (Homo sapiens, UniProt O43364 129-215)
HESX1 = HESX1 (Homo sapiens, UniProt Q9UBX0 95-180)
NKX2-6 [16] = target: T4, NKX2-6 (Homo sapiens, UniProt A6NCS4 118-204, R150C)
T4 sequence: T2 sequence with R33C

MSX2 [17] = target: MSX2 (Homo sapiens, UniProt P35548 130-214, R199I)
MSX2 [18] = target: MSX2 (Homo sapiens, UniProt P35548 130-214)
MSX2 [19] = target: MSX2 (Homo sapiens, UniProt P35548 130-214, F161Y)
SIX6 [20] = target: T5, SIX6 (Homo sapiens, UniProt O95475 114-200, T165A)
T5 sequence: T1 sequence with G52A

NKX3-2 [21] = target: NKX3-2 (Homo sapiens, UniProt P78367 192-278, P234S)
NKX3-2 [22] = target: NKX3-2 (Homo sapiens, UniProt P78367 192-278)
NKX3-2 (Homo sapiens, UniProt P78367 192-278), sequence (P78367 192-278): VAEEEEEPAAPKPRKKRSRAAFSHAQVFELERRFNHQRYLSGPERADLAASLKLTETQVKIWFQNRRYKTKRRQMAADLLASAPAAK

HOXA2 (Homo sapiens, UniProt O43364 129-215, Y150S), sequence (O43364 129-215 Y150S): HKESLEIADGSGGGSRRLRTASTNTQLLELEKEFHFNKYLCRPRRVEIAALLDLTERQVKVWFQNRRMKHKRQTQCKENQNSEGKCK
HOXA2 (Homo sapiens, UniProt O43364 129-215, R185K), sequence (O43364 129-215 R185K): as the sequence (O43364 129-215 Y150S) above, with S22Y, R57K counted along it
HOXA2 (Homo sapiens, UniProt O43364 129-215), sequence (O43364 129-215): as the sequence (O43364 129-215 Y150S) above, with S22Y counted along it
HOXA2 (Homo sapiens, UniProt O43364 129-215, R185T), sequence (O43364 129-215 R185T): as the sequence (O43364 129-215 Y150S) above, with S22Y, R57T counted along it
ALX1 (Homo sapiens, UniProt Q15699 118-204, L144V), sequence (Q15699 118-204 L144V): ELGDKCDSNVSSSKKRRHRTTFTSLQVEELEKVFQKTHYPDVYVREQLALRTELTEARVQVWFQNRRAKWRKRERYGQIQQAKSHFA
ALX3 (Homo sapiens, UniProt O95076 139-225), sequence (O95076 139-225): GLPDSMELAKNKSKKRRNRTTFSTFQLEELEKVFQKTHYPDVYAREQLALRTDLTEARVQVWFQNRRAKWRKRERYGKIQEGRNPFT
HESX1, sequence (Q9UBX0 95-180): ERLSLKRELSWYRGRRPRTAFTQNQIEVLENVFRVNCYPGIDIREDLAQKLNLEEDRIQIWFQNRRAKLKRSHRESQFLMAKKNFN
ALX3 (Homo sapiens, UniProt O95076 139-225, N203S), sequence (O95076 139-225 N203S): as the sequence (O95076 139-225) above, with N65S counted along it
ALX1 (Homo sapiens, UniProt Q15699 118-204), sequence (Q15699 118-204): as the sequence (Q15699 118-204 L144V) above, with V27L counted along it
ALX3 (Homo sapiens, UniProt O95076 139-225, N203Q), sequence (O95076 139-225 N203Q): as the sequence (O95076 139-225) above, with N65Q counted along it
ALX1 (Homo sapiens, UniProt Q15699 118-204, L144R), sequence (Q15699 118-204 L144R): as the sequence (Q15699 118-204 L144V) above, with V27R counted along it
ALX3 (Homo sapiens, UniProt O95076 139-225, L168V), sequence (O95076 139-225 L168V): as the sequence (O95076 139-225) above, with L30V counted along it
NKX3-2 (Homo sapiens, UniProt P78367 192-278, P234S), sequence (P78367 192-278 P234S): as the sequence (P78367 192-278) above, with P43S counted along it
MSX2 (Homo sapiens, UniProt P35548 130-214, F161Y), sequence (P35548 130-214 F161Y): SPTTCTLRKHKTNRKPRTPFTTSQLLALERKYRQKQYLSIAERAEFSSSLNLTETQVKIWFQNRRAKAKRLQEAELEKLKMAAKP
MSX2 (Homo sapiens, UniProt P35548 130-214, R199I), sequence (P35548 130-214 R199I): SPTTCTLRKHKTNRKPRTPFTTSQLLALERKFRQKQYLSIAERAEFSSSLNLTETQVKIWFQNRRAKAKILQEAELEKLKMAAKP
MSX2 (Homo sapiens, UniProt P35548 130-214), sequence (P35548 130-214): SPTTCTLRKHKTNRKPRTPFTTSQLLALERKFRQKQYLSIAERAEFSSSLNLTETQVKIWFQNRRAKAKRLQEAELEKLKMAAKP
ALX3 (Homo sapiens, UniProt O95076 139-225, L168Q), sequence (O95076 139-225 L168Q): as the sequence (O95076 139-225) above, with L30Q counted along it

Q: Which binding signal (SIX6 [1]) does the source give for CTGGTGTC here?
A: 10.6 upbm affinity estimate (log intensity, higher = more binding, comparable within an allelic series)

Q: Which results are given for CCGGTTCC?
A: binding signal (HOXA2 [2]): 6.98 upbm affinity estimate (log intensity, higher = more binding, comparable within an allelic series); binding signal (ALX1 [3]): 6.06 upbm affinity estimate (log intensity, higher = more binding, comparable within an allelic series); binding signal (ALX3 [4]): 7.77 upbm affinity estimate (log intensity, higher = more binding, comparable within an allelic series); binding signal (NKX2-6 [5]): 9.05 upbm affinity estimate (log intensity, higher = more binding, comparable within an allelic series); binding signal (HOXA2 [6]): 10.1 upbm affinity estimate (log intensity, higher = more binding, comparable within an allelic series); binding signal (ALX1 [7]): 6.02 upbm affinity estimate (log intensity, higher = more binding, comparable within an allelic series); binding signal (ALX3 [8]): 7.63 upbm affinity estimate (log intensity, higher = more binding, comparable within an allelic series); binding signal (ALX3 [9]): 7.69 upbm affinity estimate (log intensity, higher = more binding, comparable within an allelic series); binding signal (NKX2-6 [10]): 9.2 upbm affinity estimate (log intensity, higher = more binding, comparable within an allelic series); binding signal (ALX3 [11]): 7.7 upbm affinity estimate (log intensity, higher = more binding, comparable within an allelic series); binding signal (HOXA2 [12]): 10.4 upbm affinity estimate (log intensity, higher = more binding, comparable within an allelic series); binding signal (ALX1 [13]): 6 upbm affinity estimate (log intensity, higher = more binding, comparable within an allelic series); binding signal (ALX3 [14]): 7.77 upbm affinity estimate (log intensity, higher = more binding, comparable within an allelic series); binding signal (HOXA2 [15]): 6.81 upbm affinity estimate (log intensity, higher = more binding, comparable within an allelic series)

Q: CGACACCC was tested. Which binding signal (SIX6 [1]) did it give?
A: 10.5 upbm affinity estimate (log intensity, higher = more binding, comparable within an allelic series)

Q: Which binding signal (SIX6 [1]) does the source give for AGACACCC here?
A: 10.5 upbm affinity estimate (log intensity, higher = more binding, comparable within an allelic series)

Q: For GGTTATGA, which binding signal (HESX1) is on record?
A: 7.26 upbm affinity estimate (log intensity, higher = more binding, comparable within an allelic series)

Q: What does the source list for CTGGCTCC?
A: binding signal (HOXA2 [2]): 7.01 upbm affinity estimate (log intensity, higher = more binding, comparable within an allelic series); binding signal (NKX2-6 [16]): 9.34 upbm affinity estimate (log intensity, higher = more binding, comparable within an allelic series); binding signal (MSX2 [17]): 9.47 upbm affinity estimate (log intensity, higher = more binding, comparable within an allelic series); binding signal (HOXA2 [6]): 10.3 upbm affinity estimate (log intensity, higher = more binding, comparable within an allelic series); binding signal (MSX2 [18]): 9.34 upbm affinity estimate (log intensity, higher = more binding, comparable within an allelic series); binding signal (MSX2 [19]): 9.4 upbm affinity estimate (log intensity, higher = more binding, comparable within an allelic series); binding signal (HOXA2 [12]): 10.5 upbm affinity estimate (log intensity, higher = more binding, comparable within an allelic series); binding signal (HOXA2 [15]): 6.91 upbm affinity estimate (log intensity, higher = more binding, comparable within an allelic series)

Q: With AGGTGTGA as the sequence, how does the binding signal (SIX6 [1]) read?
A: 10.5 upbm affinity estimate (log intensity, higher = more binding, comparable within an allelic series)

Q: How did the binding signal (SIX6 [1]) turn out when AGACACCA was run?
A: 10.5 upbm affinity estimate (log intensity, higher = more binding, comparable within an allelic series)

Q: With GAATTCTA as the sequence, how does the binding signal (HESX1) read?
A: 6.97 upbm affinity estimate (log intensity, higher = more binding, comparable within an allelic series)

Q: For AGGTGTCG, which binding signal (SIX6 [1]) is on record?
A: 10.5 upbm affinity estimate (log intensity, higher = more binding, comparable within an allelic series)

Q: And the binding signal (SIX6 [20])?
A: 10.4 upbm affinity estimate (log intensity, higher = more binding, comparable within an allelic series)

Q: Which binding signal (HOXA2 [2]) does the source give for CGTATTAC here?
A: 9.06 upbm affinity estimate (log intensity, higher = more binding, comparable within an allelic series)

Q: And the binding signal (ALX3 [4])?
A: 8.19 upbm affinity estimate (log intensity, higher = more binding, comparable within an allelic series)

Q: And the binding signal (ALX3 [8])?
A: 9.9 upbm affinity estimate (log intensity, higher = more binding, comparable within an allelic series)

Q: What about the binding signal (ALX3 [14]) of the same sequence?
A: 8.23 upbm affinity estimate (log intensity, higher = more binding, comparable within an allelic series)

Q: And the binding signal (HOXA2 [15])?
A: 9.08 upbm affinity estimate (log intensity, higher = more binding, comparable within an allelic series)

Q: Which binding signal (HOXA2 [2]) does the source give for GACCGCCC here?
A: 7.33 upbm affinity estimate (log intensity, higher = more binding, comparable within an allelic series)

Q: What about the binding signal (ALX1 [3]) of the same sequence?
A: 6.66 upbm affinity estimate (log intensity, higher = more binding, comparable within an allelic series)

Q: And the binding signal (HOXA2 [6])?
A: 10.1 upbm affinity estimate (log intensity, higher = more binding, comparable within an allelic series)

Q: What about the binding signal (ALX1 [7]) of the same sequence?
A: 6.49 upbm affinity estimate (log intensity, higher = more binding, comparable within an allelic series)

Q: And the binding signal (HOXA2 [12])?
A: 10.4 upbm affinity estimate (log intensity, higher = more binding, comparable within an allelic series)

Q: What about the binding signal (NKX3-2 [21]) of the same sequence?
A: 10.5 upbm affinity estimate (log intensity, higher = more binding, comparable within an allelic series)

Q: And the binding signal (ALX1 [13])?
A: 6.57 upbm affinity estimate (log intensity, higher = more binding, comparable within an allelic series)

Q: And the binding signal (HOXA2 [15])?
A: 7.29 upbm affinity estimate (log intensity, higher = more binding, comparable within an allelic series)

Q: What about the binding signal (NKX3-2 [22]) of the same sequence?
A: 10.5 upbm affinity estimate (log intensity, higher = more binding, comparable within an allelic series)
